Data from PubChem BioAssay AID588350 (The Scripps Research Institute Molecular Screening Center, 2011).
In all, about 1,900 compounds went through this assay and about 1,200 (63%) were called active.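 Rule for the calls: active = mean activation above the mean of solvent-only control wells plus 3 SD (cut at about 22% in these data); inactive = the rest.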 The set was probably picked from earlier hits. The full list was thinned out, with actives kept by preference.

Assay: GAA30 FXN promoter activators, confirmation, counter-screen for GAA850 frataxin promoter activator project, cell-based, luminescence, HEK293, lucGAA30, triplicate (AID 588350);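 note: counterscreen of GAA850 promoter hits where activity marks nonselective or luminescence artifacts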
Settings: HEK293 lucGAA30 FXN promoter luciferase, 24 h; at 6 µM; hits give high values

| SMILES | activation |
| --- | --- |
| CC(C)(C)c1ccc(OC(=O)N2CCCCC2)cc1 | 101% (active) |
